Laboratory results: PubChem BioAssay (NCATS)
Inconclusive results are not listed. Activity calls are given as the source filed them. Calls follow the shape of the dose curve; as a rule, active = well fitted cell-killing curve with a large enough effect; inconclusive = small, poorly fitted or top-dose-only effect, or effect the other way; inactive = no such curve, though single readings can be large or run the other way.

How the values were obtained:
[1] = Quantitative High-Throughput drug screen in 47 multiple myeloma cell lines against the NCATS MIPE library collection: OPM1_PLB cell viability assay (AID 1918989); also: nearly all actives have a fitted effect of over 40% in size; also: potency is read from the fitted curve at half-maximal effect
How it was run: (§1)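 Myeloma cells (500/well) treated with MIPE 4.0 compounds for 48 h at 37 °C, 5% CO2. Viability read as ATP via CellTiter-Glo luminescence after 5 min at RT; DMSO-only wells = 100%, media-only = 0% viability.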

[2] = Quantitative High-Throughput drug screen in 47 multiple myeloma cell lines against the NCATS MIPE library collection: SKMM1_PLB cell viability assay (AID 1919863); details: SKMM1 myeloma viability, CellTiter-Glo ATP, 48 h; viability: stronger effect = lower value; also: nearly all actives have a fitted effect of over 35% in size; also: potency is read from the fitted curve at half-maximal effect; as to viability: series mostly up to about 46 µM
How it was run: as §1

[3] = Quantitative High-Throughput drug screen in 47 multiple myeloma cell lines against the NCATS MIPE library collection: XG6_PLB cell viability assay (AID 1919865); also: nearly all actives have a fitted effect of over 40% in size; also: potency is read from the fitted curve at half-maximal effect
How it was run: as §1

[4] = Quantitative High-Throughput drug screen in 47 multiple myeloma cell lines against the NCATS MIPE library collection: XG1_PLB cell viability assay (AID 1919866); also: nearly all actives have a fitted effect of over 35% in size; also: potency is read from the fitted curve at half-maximal effect
How it was run: as §1

[5] = Quantitative High-Throughput drug screen in 47 multiple myeloma cell lines against the NCATS MIPE library collection: VP6_DJ cell viability assay (AID 1919867); also: nearly all actives have a fitted effect of over 40% in size; also: potency is read from the fitted curve at half-maximal effect
How it was run: as §1

[6] = Quantitative High-Throughput drug screen in 47 multiple myeloma cell lines against the NCATS MIPE library collection: U266_ATCC cell viability assay (AID 1919864); also: nearly all actives have a fitted effect of over 35% in size; also: potency is read from the fitted curve at half-maximal effect
How it was run: as §1

[7] = Quantitative High-Throughput drug screen in 47 multiple myeloma cell lines against the NCATS MIPE library collection: PE2_PLB cell viability assay (AID 1919869); also: nearly all actives have a fitted effect of over 35% in size; also: potency is read from the fitted curve at half-maximal effect
How it was run: as §1

[8] = Quantitative High-Throughput drug screen in 47 multiple myeloma cell lines against the NCATS MIPE library collection: PCM6_Riken cell viability assay (AID 1919870); also: nearly all actives have a fitted effect of over 30% in size; also: potency is read from the fitted curve at half-maximal effect
How it was run: as §1

[9] = Quantitative High-Throughput drug screen in 47 multiple myeloma cell lines against the NCATS MIPE library collection: RPMI8226_ATCC cell viability assay (AID 1919871); also: nearly all actives have a fitted effect of over 30% in size
How it was run: as §1

[10] = Quantitative High-Throughput drug screen in 47 multiple myeloma cell lines against the NCATS MIPE library collection: UTMC2_PLB cell viability assay (AID 1919868); also: nearly all actives have a fitted effect of over 55% in size; also: potency is read from the fitted curve at half-maximal effect
How it was run: as §1

Nc1cccc2c1CN(C1CCC(=O)NC1=O)C2=O (centres undefined)
active: Potency [4] 3.03 µM | Potency [5] 4.81 µM
inactive: Potency [1] | viability [2] 122% | Potency [3]

O=C(O)c1cccnc1Nc1cccc(C(F)(F)F)c1
inactive: Potency [1] | viability [2] 127% | Potency [3] | Potency [4]
active: Potency [5] 3.32 µM

CCCCc1ccc2nc(NC(=O)OC)[nH]c2c1
active: Potency [1] 0.0209 µM | Potency [2] 0.0469 µM | Potency [6] 0.743 µM | Potency [5] 0.0047 µM | Potency [7] 0.0418 µM

COc1ccccc1N1CCN(CCN(C(=O)C2CCCCC2)c2ccccn2)CC1
inactive: Potency [1] | viability [2] 126%
active: Potency [4] 7.43 µM | Potency [5] 5.9 µM

CC(S)C(=O)NCC(=O)O (centres undefined)
inactive: Potency [1] | viability [2] 132% | Potency [4] | Potency [7] | Potency [8] | Potency [9]

COc1cc(Nc2c(C#N)cnc3cc(OCCCN4CCN(C)CC4)c(OC)cc23)c(Cl)cc1Cl
active: Potency [1] 2.64 µM | Potency [2] 23.5 µM | Potency [3] 1.32 µM | Potency [4] 2.96 µM | Potency [5] 1.05 µM | Potency [10] 0.526 µM | Potency [7] 3.72 µM

CCCc1cc(=O)[nH]c(=S)[nH]1
inactive: Potency [1] | viability [2] 115% | Potency [4] | Potency [5] | Potency [7] | Potency [8] | Potency [9]

O=C(OC1C[C@H]2CC[C@@H](C1)[N+]21CCCC1)C(O)(c1ccccc1)c1ccccc1 (some centres undefined)
inactive: Potency [1] | viability [2] 138% | Potency [3] | Potency [4] | Potency [10] | Potency [7] | Potency [8] | Potency [9]

CCC1=C(C)CN(C(=O)NCCc2ccc(S(=O)(=O)NC(=O)NC3CCC(C)CC3)cc2)C1=O (centres undefined)
inactive: Potency [1] | Potency [6] | Potency [4] | Potency [5] | Potency [7] | Potency [8]

CC1Cc2ccccc2N1NC(=O)c1ccc(Cl)c(S(N)(=O)=O)c1 (centres undefined)
inactive: Potency [1] | Potency [4] | Potency [7] | Potency [9]

Cc1nc(Nc2ncc(C(=O)Nc3c(C)cccc3Cl)s2)cc(N2CCN(CCO)CC2)n1
active: Potency [1] 0.833 µM | Potency [3] 0.0332 µM | Potency [4] 16.6 µM | Potency [5] 0.0662 µM | Potency [7] 3.32 µM | Potency [8] 5.26 µM

CC(=O)N1CCN(c2ccc(OC[C@H]3CO[C@](Cn4ccnc4)(c4ccc(Cl)cc4Cl)O3)cc2)CC1
active: Potency [1] 16.6 µM | Potency [4] 13.2 µM | Potency [5] 11.8 µM | Potency [7] 14.8 µM

O=C(CCc1ccc(O)cc1)c1c(O)cc(O)cc1O
active: Potency [2] 1.05 µM | Potency [3] 0.118 µM | Potency [4] 0.132 µM | Potency [5] 0.418 µM | Potency [10] 0.332 µM | Potency [7] 5.26 µM
inactive: Potency [6]

CCc1nc(N)nc(N)c1-c1ccc(Cl)cc1
active: Potency [1] 2.35 µM | Potency [4] 3.72 µM | Potency [5] 3.32 µM

COC(=O)C1=C(C)NC(C)=C(C(=O)OC(C)C)C1c1cccc2nonc12 (centres undefined)
active: Potency [1] 26.4 µM | Potency [3] 5.9 µM | Potency [4] 11.8 µM | Potency [5] 26.4 µM | Potency [7] 20.9 µM | Potency [8] 26.4 µM

Cc1cc(Cl)ccc1OCCCC(=O)NO
active: Potency [1] 20.9 µM | Potency [6] 14.8 µM | Potency [4] 1.05 µM | Potency [5] 3.72 µM | Potency [7] 7.43 µM | Potency [8] 2.35 µM
inactive: Potency [9]

Nc1nc(N)c(N=O)c(OCC2CCCCC2)n1
active: Potency [1] 7.43 µM | Potency [3] 2.96 µM | Potency [4] 4.69 µM | Potency [5] 2.96 µM | Potency [7] 9.35 µM

CCCCCCCCCCCCCCCCCCCCCCO
inactive: Potency [1] | Potency [4] | Potency [5] | Potency [7] | Potency [9]

COC(=O)N[C@H](C(=O)N[C@@H](Cc1ccccc1)[C@@H](O)CN(Cc1ccc(-c2ccccn2)cc1)NC(=O)[C@@H](NC(=O)OC)C(C)(C)C)C(C)(C)C
inactive: Potency [1] | Potency [6] | Potency [3] | Potency [7]
active: Potency [5] 20.9 µM | Potency [8] 9.35 µM

CC(C)c1nc(CN(C)C(=O)N[C@H](C(=O)N[C@@H](Cc2ccccc2)C[C@H](O)[C@H](Cc2ccccc2)NC(=O)OCc2cncs2)C(C)C)cs1
inactive: Potency [1] | Potency [4] | Potency [8]

O=C(NCCO[N+](=O)[O-])c1cccnc1
inactive: Potency [1] | Potency [3] | Potency [4] | Potency [5] | Potency [7] | Potency [8]

c1cnc2cc3c(cc2n1)C1CNCC3C1
inactive: Potency [1] | Potency [4] | Potency [7]

CS(=O)(=O)OCCCCOS(C)(=O)=O
inactive: Potency [1] | Potency [4] | Potency [7]

Nc1nc(Cl)nc2c1ncn2[C@H]1C[C@H](O)[C@@H](CO)O1
active: Potency [1] 18.7 µM | Potency [3] 0.935 µM | Potency [5] 3.72 µM | Potency [10] 2.35 µM | Potency [7] 14.8 µM
inactive: Potency [9]

O=C1c2ccccc2-c2n[nH]c3cccc1c23
inactive: Potency [1] | Potency [6]

CC1(C)NC(=O)N(c2ccc([N+](=O)[O-])c(C(F)(F)F)c2)C1=O
inactive: Potency [1] | Potency [6] | Potency [3] | Potency [4] | Potency [5]
